Assay outcomes as filed in PubChem BioAssay.
Rows were chosen to be rich in hits. Some 3.7% of all compounds tested hit in one or more screens of this group.
MazEF act: MazEF (E. coli) toxin RNase activation; P0AE70; FAM/BHQ RNA-DNA oligo cleavage fluorescence, 5 h; activation, % at 20 µM; hit rate 0.32% among 350,000; AID 504720; in the data active means activation above about 50%
BoNT-A LC inh2: BoNT A light chain protease inhibition | AID 588499 | inhibition, % at 10 µM | multiplex microsphere protease substrate cleavage, flow cytometry | hit rate 0.17% among 360,000; further: plate controls were buffer without enzyme for full effect and enzyme alone for no effect
Anthrax LF inh2: anthrax lethal factor protease inhibition; P15917; hit rate 0.12% among 360,000; multiplex microsphere protease cleavage assay, LF; inhibition, % at 10 µM; further: plate controls were buffer without enzyme for full effect and enzyme alone for no effect
Target sequence (P15917 whole entry, looked up): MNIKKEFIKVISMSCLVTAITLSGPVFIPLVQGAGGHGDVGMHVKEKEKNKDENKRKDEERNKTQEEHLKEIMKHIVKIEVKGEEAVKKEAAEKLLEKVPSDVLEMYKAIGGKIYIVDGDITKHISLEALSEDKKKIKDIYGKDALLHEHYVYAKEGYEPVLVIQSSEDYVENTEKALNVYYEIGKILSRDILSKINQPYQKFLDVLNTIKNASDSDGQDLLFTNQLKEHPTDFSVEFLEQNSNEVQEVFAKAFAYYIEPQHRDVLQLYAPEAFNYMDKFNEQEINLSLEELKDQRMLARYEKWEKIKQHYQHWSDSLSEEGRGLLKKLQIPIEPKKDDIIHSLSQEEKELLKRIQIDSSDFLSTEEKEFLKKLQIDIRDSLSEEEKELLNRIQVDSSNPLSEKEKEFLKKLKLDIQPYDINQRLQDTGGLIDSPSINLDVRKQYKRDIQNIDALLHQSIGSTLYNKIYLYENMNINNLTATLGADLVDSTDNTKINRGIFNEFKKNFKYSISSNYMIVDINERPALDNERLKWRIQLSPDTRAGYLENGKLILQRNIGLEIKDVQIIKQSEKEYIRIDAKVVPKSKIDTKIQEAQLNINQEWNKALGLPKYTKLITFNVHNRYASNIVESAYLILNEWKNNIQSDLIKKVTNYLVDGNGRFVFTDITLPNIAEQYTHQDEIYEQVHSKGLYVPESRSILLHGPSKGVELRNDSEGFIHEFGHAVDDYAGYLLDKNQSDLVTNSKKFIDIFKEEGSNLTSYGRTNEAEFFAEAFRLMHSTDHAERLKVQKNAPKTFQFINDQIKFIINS
Bead autofluor: counter-screen for toxin protease inhibitors: compound fluorescence. hit rate 3.1% among 360,000. compound autofluorescence counterscreen, microsphere flow cytometry; stronger effect = higher value. fluorescence intensity (test concentration not listed). AID 624483; in the data active means fluorescence intensity above about 16000; inconclusive means no clear call, values can overlap the other calls
BoNT-F LC inh: BoNT F light chain protease inhibition | Multiplex microsphere protease cleavage assay, flow cytometry | inhibition, % at 10 µM | hit rate 0.22% among 360,000 | AID 588497; in the data active means inhibition above about 35%, passing the limit was not always enough; inconclusive means no clear call, values can overlap the other calls; further: plate controls were buffer without enzyme for full effect and enzyme alone for no effect
* marks the source's active call; other numbers are inactive results. Unless noted, no stated cut-off is given here; in the data, active means inhibition above about 30%; inconclusive means no clear call, values can overlap the other calls; inactive means below that.

For c1ccc(COc2cccc(CN3CCN(c4ccccn4)CC3)c2)cc1 the results were MazEF act -3, BoNT-A LC inh2 0, Anthrax LF inh2 -2, Bead autofluor 20483* and BoNT-F LC inh -3.
Screening CCN(CC(=O)NCc1ccc(F)cc1)CC(=O)NC1CCCC1 returned MazEF act -6, BoNT-A LC inh2 1, Anthrax LF inh2 3, Bead autofluor 3980 and BoNT-F LC inh 7.
For CCN(CC)CCOC(c1ccccc1)c1ccc(C)cc1 (centres undefined) the results were MazEF act 3, BoNT-A LC inh2 0, Anthrax LF inh2 1, Bead autofluor 2450 and BoNT-F LC inh -7.
For CC(C)c1ccc2oc(-c3ccc(N)cc3)nc2c1 the results were MazEF act 4, BoNT-A LC inh2 -7, Anthrax LF inh2 -2, Bead autofluor 21916* and BoNT-F LC inh -8.
Screening O=C(Nc1ccsc1C(=O)NC1CCCCC1)c1ccccc1 returned MazEF act 11, BoNT-A LC inh2 inconclusive, Anthrax LF inh2 -1, Bead autofluor 20407* and BoNT-F LC inh -2.
Screening NC(=O)CN1CCN(c2nc(-c3ccc(F)cc3)cs2)CC1 returned MazEF act -1, BoNT-A LC inh2 0, Anthrax LF inh2 -1, Bead autofluor 4771 and BoNT-F LC inh -2.
For Cc1cc(C(=O)Nc2ccccn2)cs1 the results were MazEF act 3, BoNT-A LC inh2 0, Anthrax LF inh2 -2, Bead autofluor 22600* and BoNT-F LC inh 0.
For CCCCC(=O)NC(NC(=S)N1CCOCC1)C(Cl)(Cl)Cl (centres undefined) the results were MazEF act -5, BoNT-A LC inh2 inconclusive, Anthrax LF inh2 -2, Bead autofluor 23068* and BoNT-F LC inh 2.
`COc1ccc(NC(=O)[C@H](COCc2ccccc2)NC(=O)OC(C)(C)C)cc1` gave MazEF act -1, BoNT-A LC inh2 0, Anthrax LF inh2 0, Bead autofluor 9750 and BoNT-F LC inh -1.
For CN1CCc2c(c(N3CCCCC3)nc3n[nH]c(N)c23)C1 the results were MazEF act -6, BoNT-A LC inh2 inconclusive, Anthrax LF inh2 -1, Bead autofluor 20525* and BoNT-F LC inh -3.
For N#Cc1cc2c(nc1SCC(=O)Nc1cc(Cl)cc(Cl)c1)C1CCN2CC1 the results were MazEF act 11, BoNT-A LC inh2 4, Anthrax LF inh2 -6, Bead autofluor 20731* and BoNT-F LC inh 5.
For COc1ccccc1Cc1c(-c2cccc(Cl)c2)nc2ccc(Cl)cn12 the results were BoNT-A LC inh2 4, Anthrax LF inh2 2, Bead autofluor 9202 and BoNT-F LC inh 0.
Cc1sc(NC(=O)c2ccco2)c(CN2CCN(c3ccccn3)CC2)c1C was read as MazEF act -1, BoNT-A LC inh2 0, Anthrax LF inh2 -2, Bead autofluor 23314* and BoNT-F LC inh -2.
Screening O=C(COC(=O)CNC(=O)C1CCCCC1)Nc1ccc(Cl)cn1 returned MazEF act 6, BoNT-A LC inh2 -5, Anthrax LF inh2 0, Bead autofluor 21353* and BoNT-F LC inh -5.
For Cc1ccccc1NC(=S)NNC(=O)c1ccoc1C the results were MazEF act -13, BoNT-A LC inh2 -5, Anthrax LF inh2 0, Bead autofluor 24040* and BoNT-F LC inh -6.
CCn1c(SCC(=O)Nc2ccccc2C(=O)OC)nnc1-c1ccoc1C was read as MazEF act 2, BoNT-A LC inh2 0, Anthrax LF inh2 -2, Bead autofluor 4111 and BoNT-F LC inh -5.
`O=C(CSc1ccc2ccccc2n1)N1CCC(c2noc3ccc(F)cc23)CC1` gave MazEF act -1, BoNT-A LC inh2 -8, Anthrax LF inh2 0, Bead autofluor 22244* and BoNT-F LC inh -10.
Screening Cn1c(=O)cc(OCCCC(=O)Nc2cccc(Cl)c2)c2ccccc21 returned BoNT-A LC inh2 0, Anthrax LF inh2 -3, Bead autofluor 3113 and BoNT-F LC inh 1.
`Cc1c(NC(=O)c2ccccc2F)c(=O)n(-c2ccccc2)n1C` gave MazEF act 3, BoNT-A LC inh2 inconclusive, Anthrax LF inh2 2, Bead autofluor 16314* and BoNT-F LC inh 0.
For CCOC(=O)N1CCN(C(=O)CN(Cc2ccc(Cl)cc2)S(=O)(=O)c2ccccc2)CC1 the results were MazEF act -4, BoNT-A LC inh2 -1, Anthrax LF inh2 -2, Bead autofluor 24155* and BoNT-F LC inh -4.
`O=C(OCc1ccc(Cl)cc1)c1ccccc1C(=O)c1ccccc1` gave MazEF act -9, BoNT-A LC inh2 -3, Anthrax LF inh2 -12, Bead autofluor 17651* and BoNT-F LC inh -8.
`COc1ccc(CCn2c(=S)[nH]c3ccc(N4CCOCC4)cc3c2=O)cc1OC` gave MazEF act 2, BoNT-A LC inh2 -1, Anthrax LF inh2 -6, Bead autofluor 5085 and BoNT-F LC inh -1.
`COc1ccc(-c2cnc3ncnn3c2N)cc1` gave MazEF act 1, BoNT-A LC inh2 0, Anthrax LF inh2 0, Bead autofluor 2477 and BoNT-F LC inh -4.
Cc1ccc(N(C(=O)Cc2cccs2)C(C(=O)NC2CCCCC2)c2ccccn2)cc1C (centres undefined) was read as MazEF act 6, BoNT-A LC inh2 -2, Anthrax LF inh2 1, Bead autofluor 2539 and BoNT-F LC inh -6.
For Oc1ccc(Nc2nc(-c3ccc(O)cc3)cs2)cc1 the results were MazEF act 78*, BoNT-A LC inh2 0, Anthrax LF inh2 -13, Bead autofluor 11073 and BoNT-F LC inh -13.
For CCOc1ccc(S(=O)(=O)N(C)c2ccc(OCC(=O)NCCc3ccc(OC)cc3)cc2)cc1 the results were MazEF act 1, BoNT-A LC inh2 -1, Anthrax LF inh2 -15, Bead autofluor 4718 and BoNT-F LC inh 1.
Screening O=C(OCCCN=C1NS(=O)(=O)c2ccccc21)c1ccccc1F returned MazEF act 3, BoNT-A LC inh2 3, Anthrax LF inh2 -11, Bead autofluor 20170* and BoNT-F LC inh 4.
For CCOc1ccc(/C(O)=C2/C(=O)C(=O)N(CCOCCO)C2c2ccc(F)cc2)cc1 (centres undefined) the results were MazEF act 0, BoNT-A LC inh2 0, Anthrax LF inh2 0, Bead autofluor 3044 and BoNT-F LC inh -10.
Screening O=C(COC(=O)C1(c2ccc(F)cc2)CCCC1)NC1CC1 returned MazEF act -1, BoNT-A LC inh2 -3, Anthrax LF inh2 1, Bead autofluor 17844* and BoNT-F LC inh -3.
For O=C1CSC(=S)N1Cc1ccccc1 the results were MazEF act 2, BoNT-A LC inh2 1, Anthrax LF inh2 -6, Bead autofluor 3566 and BoNT-F LC inh -1.
`COc1ccc(S(=O)(=O)N2CCN(C(=O)NCc3ccc(OC)c(OC)c3)CC2)cc1` gave MazEF act 4, BoNT-A LC inh2 -4, Anthrax LF inh2 4, Bead autofluor 3509 and BoNT-F LC inh 10.
Screening Cc1ccsc1/C=N/NC(=O)c1cccnc1 returned MazEF act 2, BoNT-A LC inh2 1, Anthrax LF inh2 1, Bead autofluor 4453 and BoNT-F LC inh -4.
